CCHFV vOTU inh = blocks the CCHF virus ovarian tumor domain protease; CCHFV vOTU protease, Pep-AMC fluorescence; inhibition, % at 11.5 µM; hit rate 0.55% among 370,000; in the data active = inhibition above about 30%; note: 0% = vehicle wells with enzyme and 100% = no enzyme wells
Mtb UGM inh = inhibitors of M. tuberculosis UDP-galactopyranose mutase | purified UGM, fluorescence polarization probe displacement | hit rate 0.06% among 320,000 | P9WIQ1 | inhibition, % at 10 µM; in the data active = inhibition above about 10%, passing the limit was not always enough; inconclusive = no clear call, values can overlap the other calls
Mtb bLac sens = beta-lactam sensitization of Mtb H37Rv | hit rate 0.27% among 330,000 | AID 434955 | inhibition, % at 25 µM | M. tuberculosis H37Rv growth with meropenem, percent inhibition;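 note: growth measured after seven days incubation then overnight dye step; 0% = bacteria only wells and 100% = bacteria with antibiotic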
Rv3671c inh = Rv3671c (M. tuberculosis) protease inhibition; P9WHR9; hit rate 0.048% among 320,000; inhibition, % at 5.96 µM; in the data active = inhibition above about 38%;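 note: extracellular domain of Rv3671c used as enzyme; 0% = enzyme with DMSO and 100% = no enzyme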
RecA splice inh = inhibitors of M. tuberculosis RecA intein splicing | hit rate 0.75% among 290,000 | inhibition, % (concentration not given with the values) | cell-free RecA intein splicing, fluorescence | AID 2221 | P9WHJ3; in the data active = inhibition above about 30%; inconclusive = no clear call, values can overlap the other calls;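 note: 0% = vehicle wells and 100% = reference inhibitor control wells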
Target sequence (P9WHJ3 whole entry, looked up, canonical isoform): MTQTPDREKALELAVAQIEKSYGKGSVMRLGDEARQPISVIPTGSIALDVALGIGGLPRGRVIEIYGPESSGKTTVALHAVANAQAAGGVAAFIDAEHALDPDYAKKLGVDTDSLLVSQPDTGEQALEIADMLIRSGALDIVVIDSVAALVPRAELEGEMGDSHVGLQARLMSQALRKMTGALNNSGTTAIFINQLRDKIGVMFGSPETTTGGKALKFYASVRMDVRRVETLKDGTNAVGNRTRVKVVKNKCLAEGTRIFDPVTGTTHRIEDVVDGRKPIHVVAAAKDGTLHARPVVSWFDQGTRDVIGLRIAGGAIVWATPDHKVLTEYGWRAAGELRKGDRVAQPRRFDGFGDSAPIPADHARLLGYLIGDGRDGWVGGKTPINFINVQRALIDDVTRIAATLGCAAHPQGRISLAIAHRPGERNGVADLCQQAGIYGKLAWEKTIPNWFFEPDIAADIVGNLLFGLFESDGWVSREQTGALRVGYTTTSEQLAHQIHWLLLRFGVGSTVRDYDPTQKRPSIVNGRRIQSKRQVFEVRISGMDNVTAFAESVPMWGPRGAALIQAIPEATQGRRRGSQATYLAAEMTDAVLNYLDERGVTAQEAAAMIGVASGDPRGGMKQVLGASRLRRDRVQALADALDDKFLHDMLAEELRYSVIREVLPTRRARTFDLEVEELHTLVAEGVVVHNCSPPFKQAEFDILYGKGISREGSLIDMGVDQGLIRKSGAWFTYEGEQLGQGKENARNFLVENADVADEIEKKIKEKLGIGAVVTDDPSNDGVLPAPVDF
GFP chromo cs = counter-screen GFP chromophore formation inhibition. AID 434968. EC50, µM. shares compounds with RecA splice inh. hit rate 83% among 2,100. cell-free GFP chromophore formation, fluorescence
An asterisk follows results filed as active; u = inconclusive; x = not tested or not shown. Shown are actives, neighbours in structure and some others; about 1.2% of the full set was active somewhere. Unless noted, the rule behind the calls is not given here.

SMILES | CCHFV vOTU inh | Mtb UGM inh | Mtb bLac sens | Rv3671c inh | RecA splice inh | GFP chromo cs
COc1ccc(OC)c2c1C(=O)c1ccccc1C2=O | 28 | 4 | 2 | 25 | -2 | x
O=C(Nc1ccc2nc3n(c(=O)c2c1)CCCCC3)c1c(F)ccc([N+](=O)[O-])c1F | 8 | -2 | 79 | -35 | 60* | 25*
O=C(OCCN1C(=O)c2ccccc2C1=O)c1cc(S(=O)(=O)N2CCOCC2)ccc1Cl | 3 | 1 | -1 | -1 | 2 | x
COc1ccccc1N1CCN(C(=O)c2cc3c(C)nn(-c4ccccc4)c3s2)CC1 | 3 | x | x | x | x | x
O=S1(=O)c2ccc(Br)cc2OC[C@@H](Cc2ccccc2)N1Cc1cn(CCC2OCCO2)nn1 | -3 | x | x | x | x | x
COc1ccc2c(c1)CCCN2C(=O)C1CCCN(S(=O)(=O)c2ccc(C(C)(C)C)cc2)C1 (stereo unspecified) | 9 | x | x | x | x | x
COc1cc(NCc2ccccc2O)c2ncccc2c1 | 9 | x | x | x | 1 | x
CCOc1ccccc1C1C(C#N)=C(N)Oc2n[nH]c(CC)c21 (stereo unspecified) | -3 | 3 | 5 | 2 | 32* | 33*
COc1ccc(OC)c(-c2[nH]nc3c2C(c2ccco2)C(C#N)=C(N)O3)c1 (stereo unspecified) | 1 | -1 | 8 | -3 | 70* | 26*
Cc1ccc(Sc2c(C)[nH]n(C(C)(C)C)c2=O)cc1 | 2 | 0 | -17 | -2 | 50* | 40*
O=C(O)C1C2C=CC(C2)C1C(=O)Nc1ccc2c(c1)OCCO2 (stereo unspecified) | x | 0 | 0 | 1 | 1 | x
O=C(c1ccc(N2CCN(CCO)CC2)nc1)N1CCOCC1 | -7 | 3 | 2 | 0 | 37* | >38
Cn1c(=O)c([N+](=O)[O-])c(Cl)c2ccccc21 | -9 | x | x | x | 56* | 11*
COC(=O)[C@]12CCCCC=C1N(Cc1ccco1)C(=O)[C@H](CC(=O)N1CCN(C(=O)c3ccco3)CC1)C2 | 2 | x | x | x | x | x
Cc1cnc(C(=O)N2CCN(S(=O)(=O)c3cc(C(F)(F)F)cc(C(F)(F)F)c3)CC2)cn1 | 10 | x | x | x | x | x
CCOc1ccc(/C=N/n2c(-c3n[nH]c4c3CCC4)n[nH]c2=S)cc1 | 3 | x | x | x | x | x
Cc1cccc(Nc2nc(NCc3ccco3)c3ccccc3n2)c1 | 14 | -2 | 100 | 34 | 33* | 15*
COC(=O)[C@]12C[C@H](CC(=O)NCc3ccc(OC)c(OC)c3)C(=O)N(Cc3cccc4ccccc34)C1=C[C@H](COCc1ccccc1)O[C@@H]2C | 5 | x | x | x | x | x
C=C(C)C#CCNCc1ccccc1 | 3 | x | x | x | x | x
COC(=O)[C@]12C[C@H](CC(=O)N3CCN(C(=O)C4CC4)CC3)C(=O)N(Cc3cccc4ccccc34)C1=C[C@H](C(C)(C)C)O[C@@H]2C | 17 | x | x | x | x | x
O=C1c2cccc3c(N4CCCCC4)ccc(c23)C(=O)N1c1cccc(O)c1 | 3 | -3 | 1 | -30 | -4 | x
CC(C)CC1C(C#N)=C(N)Oc2n[nH]c(-c3ccccc3)c21 (stereo unspecified) | -2 | 3 | 17 | -7 | 82* | 13*
Cc1ccc(Sc2c([N+](=O)[O-])ncn2C)cc1 | 4 | -1 | -14 | 2 | 53* | >38
O=S1(=O)CC2c3ccc(F)cc3CN2CN1Cc1ccccc1 (stereo unspecified) | -3 | x | x | x | x | x
Cc1cc(-c2ccccc2)nc2cc(C(=O)N(Cc3ccccc3)Cc3ccccc3)nn12 | 11 | 2 | 61 | -14 | 32* | >38
O=C(CCc1ccccc1-c1ccccc1CCNC(=O)c1ccccc1)NCc1ccccc1 | 8 | x | x | x | x | x
Cc1[nH]nc2c1C(CC(C)C)C(C#N)=C(N)O2 (stereo unspecified) | 1 | -1 | -2 | -4 | 72* | 21*
O=C(O)CC1OCC=C2CN3CCC45C6=CC(=O)C(=O)C([N+](=O)[O-])=C6NC4C1C2CC35 (stereo unspecified) | x | 2 | u | -116 | 85* | 7.1*
COc1ccc(NC(=O)/C(Cl)=C(/Cl)S(=O)(=O)Cc2ccc(C)cc2)cn1 | x | x | x | x | 89* | 6.7*
Cc1[nH][nH]c(=O)c1C(c1cc2c(cc1Br)OCO2)c1c(C)[nH][nH]c1=O | -3 | 0 | -3 | -9 | 95* | 0.72*

Screens as filed in PubChem BioAssay.
